Experimental data reported in PubChem BioAssay (NCI).
About 79,000 compounds went through this panel and 15% of them were active in at least one assay; those are over-represented in the sample as a whole. Values without a mark were called inactive. Calls of active or inactive are those of the source. Rule as the data show it: active = growth inhibition above about 70%; inactive = the rest.

Experiment: NCI Yeast Anticancer Drug Screen. Data for the rad18 strain (AID 177)
Conditions: S. cerevisiae rad18 mutant growth inhibition, active compounds read high
Experimental: Growth inhibition of yeast strains with defined genetic alterations is measured as a screen for potential anti-cancer activity. Selected strains with alterations in DNA damage repair or cell cycle control were exposed to compounds and growth inhibition was measured relative to vehicle treated controls. The strain used in this assay is rad18

In the case of `O=C(Nn1c(-c2ccccc2)nc2ccccc2c1=O)c1ccc(CS)cc1`, the growth inhibition (at 1.2 µM) is reported as 15%, the growth inhibition (at 3.7 µM) is reported as 16% and the growth inhibition (at 11.0 µM) is reported as 14%. For the same compound, the growth inhibition (at 33.0 µM) was 62% and the growth inhibition (at 100.0 µM) was 98% (active).
For `CN(C)CCNc1ccc2ncn3c4ccc(O)cc4c(=O)c1c23`, the growth inhibition (at 1.2 µM) was -23%, the growth inhibition (at 3.7 µM) was -1% and the growth inhibition (at 11.0 µM) was -9%. For the same compound, the growth inhibition (at 33.0 µM) was -12% and the growth inhibition (at 100.0 µM) was -12%.
In the case of `CCC(/C=C/c1ccccc1)=N\Nc1ccc(Cl)c(Cl)c1`, the growth inhibition (at 1.2 µM) is reported as 6%, the growth inhibition (at 3.7 µM) is reported as 16% and the growth inhibition (at 11.0 µM) is reported as 8%. The growth inhibition (at 33.0 µM) was 43% and the growth inhibition (at 100.0 µM) was 95% (active).
For `CC(C)OC(=O)NNc1cc(Cl)ccc1Cl`, the growth inhibition (at 1.2 µM) was 2%, the growth inhibition (at 3.7 µM) was 69% and the growth inhibition (at 11.0 µM) was 69%. For the same compound, the growth inhibition (at 33.0 µM) was 62% and the growth inhibition (at 100.0 µM) was 86% (active).
Work on `CN1CCN(C(=O)c2cccc3cccc(C(=O)O)c23)CC1` yielded a growth inhibition (at 1.2 µM) of 11%, a growth inhibition (at 3.7 µM) of 11% and a growth inhibition (at 11.0 µM) of 13%. For the same compound, the growth inhibition (at 33.0 µM) was 33% and the growth inhibition (at 100.0 µM) was 99% (active).
With `CCC[CH2][Sn]([CH2]CCC)([CH2]CCC)/[C](=C/[Si](C)(C)c1ccccc1)c1ccc2c(c1)OCO2` the growth inhibition (at 1.2 µM) was 25%, the growth inhibition (at 3.7 µM) was 82% (active) and the growth inhibition (at 11.0 µM) was 92% (active). For the same compound, the growth inhibition (at 33.0 µM) was 86% (active) and the growth inhibition (at 100.0 µM) was 88% (active).
With `COc1ccc2nc3cccc([N+](=O)[O-])c3c(NCCNCCN(C)C)c2c1` the growth inhibition (at 1.2 µM) was -5%, the growth inhibition (at 3.7 µM) was -3% and the growth inhibition (at 11.0 µM) was -4%. The growth inhibition (at 33.0 µM) was 3% and the growth inhibition (at 100.0 µM) was 6%.
With `CCN(CC)CC(=O)c1ccc2cc(Cl)c3ccccc3c2c1` the growth inhibition (at 1.2 µM) was 20%, the growth inhibition (at 3.7 µM) was 42% and the growth inhibition (at 11.0 µM) was 99% (active). The growth inhibition (at 33.0 µM) was 98% (active) and the growth inhibition (at 100.0 µM) was 98% (active).
